From the supplement of paper PMC10849652
The full data set covers some 8,800 targets. This sample favours those with a hit. About 0.5% of all pairs of compound and target were hits.

Legend:
Assay in all cases: log2 fold change, soluble protein after heating vs DMSO (PISA); higher = thermal stabilisation; K562 lysate, 10 uM; active = over 0.2 and 3.5 SD of the protein, either way, in both replicates (recomputed)
vemurafenib = compound: CCCS(=O)(=O)Nc1ccc(F)c(C(=O)c2c[nH]c3ncc(-c4ccc(Cl)cc4)cc23)c1F [vemurafenib]
In short: (§1)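 Pellets of K562 cells were dounce-homogenised in PBS pH 7.4 with 1 mM MgCl2, and the crude extract was held at 1 mg/mL protein for a 30 min treatment with 10 μM compound. Aliquots were heated for 3 min over 48°C-58°C and pooled before NP-40 was added to 0.5% at 4°C. The supernatant from 21,000xg for 90 min was quantified by TMTpro 16plex LC-MS/MS with channel sums equalised. Values are reported from duplicates as log-two fold change in thermal stability relative to solvent controls.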

[1] = compound: CCCS(=O)(=O)Nc1ccc(F)c(C(=O)c2c[nH]c3ncc(Cl)cc23)c1F
In short: as §1

barasertib = compound: CCN(CCCOc1ccc2c(Nc3cc(CC(=O)Nc4cccc(F)c4)[nH]n3)ncnc2c1)CCOP(=O)(O)O [barasertib]
In short: as §1

[2] = compound: CC[C@@H]1C(=O)N(C)c2cnc(Nc3ccc(C(=O)NC4CCN(C)CC4)cc3OC)nc2N1C1CCCC1
In short: as §1

volasertib = compound: CC[C@@H]1C(=O)N(C)c2cnc(Nc3ccc(C(=O)N[C@H]4CC[C@H](N5CCN(CC6CC6)CC5)CC4)cc3OC)nc2N1C(C)C [volasertib]
In short: as §1

[3] = compound: CCn1cc(-c2ccnc3[nH]c(-c4cccc(CN(C)C)c4)cc23)c(-c2ccc(NC(=O)N(C)C)cc2)n1
In short: as §1

[4] = compound: CN1CCC(CNc2ccc3ncc(-c4cccc(OC(F)(F)F)c4)n3n2)CC1
In short: as §1

saracatinib = compound: CN1CCN(CCOc2cc(OC3CCOCC3)c3c(Nc4c(Cl)ccc5c4OCO5)ncnc3c2)CC1 [saracatinib]
In short: as §1

sotrastaurin = compound: CN1CCN(c2nc(C3=C(c4c[nH]c5ccccc45)C(=O)NC3=O)c3ccccc3n2)CC1 [sotrastaurin]
In short: as §1

alvocidib = compound: CN1CC[C@H](c2c(O)cc(O)c3c(=O)cc(-c4ccccc4Cl)oc23)[C@H](O)C1 [alvocidib]
In short: as §1

defactinib = compound: CNC(=O)c1ccc(Nc2ncc(C(F)(F)F)c(NCc3nccnc3N(C)S(C)(=O)=O)n2)cc1 [defactinib]
In short: as §1

[5] = compound: CNc1nc(-c2ccc3c(N)n[nH]c3c2)cc(N2C[C@@H](C(=O)NC3CCCCC3)CC[C@H]2C)n1
In short: as §1

encorafenib = compound: COC(=O)N[C@@H](C)CNc1nccc(-c2cn(C(C)C)nc2-c2cc(Cl)cc(NS(C)(=O)=O)c2F)n1 [encorafenib]
In short: as §1

[6] = compound: COC(=O)[C@H](CCSC)NC(=O)C1=C(C=C(C=C1)NC[C@H](CS)N)C2=CC=CC=C2
In short: as §1

alisertib = compound: COc1cc(Nc2ncc3c(n2)-c2ccc(Cl)cc2C(c2c(F)cccc2OC)=NC3)ccc1C(=O)O [alisertib]
In short: as §1

[7] = compound: COc1cc2nc(-c3cc(F)ccc3O)nc(N[C@@H]3CNC[C@H]3C(C)(C)O)c2cc1OC
In short: as §1

gefitinib = compound: COc1cc2ncnc(Nc3ccc(F)c(Cl)c3)c2cc1OCCCN1CCOCC1 [gefitinib]
In short: as §1

[8] = compound: CCn1c(C(=O)N(C2CC2)C2CC2)cc2c3c(ncn3C)c(Nc3cc(C)n(C)n3)nc21
In short: as §1

Tubastatin A = compound: CN1CCc2c(c3ccccc3n2Cc2ccc(C(=O)NO)cc2)C1 [Tubastatin A]
In short: as §1

[9] = compound: CNC(=O)C1=CC=CC=C1NC2=NC(=NC=C2Cl)NC3=C(C=C(C=C3)N4CCOCC4)OC
In short: as §1

Measured: log2 fold change

SAP30 (UniProt O75446)
Sequence of UniProt O75446 (O75446 whole entry, looked up): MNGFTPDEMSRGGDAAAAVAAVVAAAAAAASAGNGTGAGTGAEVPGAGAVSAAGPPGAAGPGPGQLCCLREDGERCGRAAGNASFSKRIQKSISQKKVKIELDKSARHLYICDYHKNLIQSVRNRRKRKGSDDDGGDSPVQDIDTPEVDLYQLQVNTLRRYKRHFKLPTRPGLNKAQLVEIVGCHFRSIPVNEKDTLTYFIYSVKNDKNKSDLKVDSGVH
inactive: vemurafenib -0.016 | [1] 0.006 | barasertib 0.051 | [2] 0.063 | volasertib -0.054 | [3] 0.103 | [4] -0.022 | saracatinib 0.016 | sotrastaurin -0.013 | alvocidib -0.022 | defactinib -0.028 | [5] 0.089 | encorafenib -0.007 | [6] 0.053 | alisertib 0.044 | [7] 0.087 | gefitinib -0.285

RAPGEF4 (UniProt Q8WZA2)
Sequence of UniProt Q8WZA2 (Q8WZA2 whole entry, looked up): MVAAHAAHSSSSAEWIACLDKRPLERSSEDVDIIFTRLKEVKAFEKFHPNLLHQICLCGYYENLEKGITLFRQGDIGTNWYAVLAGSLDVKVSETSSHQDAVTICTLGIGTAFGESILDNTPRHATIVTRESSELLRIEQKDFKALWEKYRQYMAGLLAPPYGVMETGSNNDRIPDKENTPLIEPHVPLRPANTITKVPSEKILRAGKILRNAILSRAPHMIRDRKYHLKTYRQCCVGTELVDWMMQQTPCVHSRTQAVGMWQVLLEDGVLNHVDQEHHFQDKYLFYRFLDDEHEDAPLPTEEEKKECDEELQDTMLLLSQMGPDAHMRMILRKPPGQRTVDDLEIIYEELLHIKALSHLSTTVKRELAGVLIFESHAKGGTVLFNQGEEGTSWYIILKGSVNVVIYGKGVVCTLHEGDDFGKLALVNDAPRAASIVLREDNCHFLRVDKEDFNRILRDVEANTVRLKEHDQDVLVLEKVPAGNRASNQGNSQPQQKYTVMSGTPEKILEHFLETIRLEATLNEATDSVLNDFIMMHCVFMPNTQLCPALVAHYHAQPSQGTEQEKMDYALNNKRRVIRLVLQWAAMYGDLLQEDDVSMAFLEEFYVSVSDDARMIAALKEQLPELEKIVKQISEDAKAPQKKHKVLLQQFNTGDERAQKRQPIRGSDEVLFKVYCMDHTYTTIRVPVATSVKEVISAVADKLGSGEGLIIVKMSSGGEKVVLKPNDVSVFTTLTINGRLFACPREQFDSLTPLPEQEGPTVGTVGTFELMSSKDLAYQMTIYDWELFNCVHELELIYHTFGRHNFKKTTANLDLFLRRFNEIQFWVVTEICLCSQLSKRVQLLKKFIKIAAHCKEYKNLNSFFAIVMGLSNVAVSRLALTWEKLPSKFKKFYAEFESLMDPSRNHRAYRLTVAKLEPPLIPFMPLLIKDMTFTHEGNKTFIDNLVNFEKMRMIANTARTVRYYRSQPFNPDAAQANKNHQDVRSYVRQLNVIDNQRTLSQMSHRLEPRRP
active: [3] -0.887
inactive: vemurafenib 0.157 | [1] 0.077 | barasertib 0.022 | [2] 0.174 | volasertib 0.049 | [8] -0.259 | [4] 0.391 | saracatinib 0.037 | sotrastaurin 0.001 | alvocidib -0.367 | Tubastatin A 0.156 | [9] 0.061 | defactinib -0.023 | [5] 0.433 | encorafenib 0.018 | [6] 0.147 | [7] 0.196

SESN2 (UniProt P58004)
Sequence of UniProt P58004 (P58004 whole entry, looked up): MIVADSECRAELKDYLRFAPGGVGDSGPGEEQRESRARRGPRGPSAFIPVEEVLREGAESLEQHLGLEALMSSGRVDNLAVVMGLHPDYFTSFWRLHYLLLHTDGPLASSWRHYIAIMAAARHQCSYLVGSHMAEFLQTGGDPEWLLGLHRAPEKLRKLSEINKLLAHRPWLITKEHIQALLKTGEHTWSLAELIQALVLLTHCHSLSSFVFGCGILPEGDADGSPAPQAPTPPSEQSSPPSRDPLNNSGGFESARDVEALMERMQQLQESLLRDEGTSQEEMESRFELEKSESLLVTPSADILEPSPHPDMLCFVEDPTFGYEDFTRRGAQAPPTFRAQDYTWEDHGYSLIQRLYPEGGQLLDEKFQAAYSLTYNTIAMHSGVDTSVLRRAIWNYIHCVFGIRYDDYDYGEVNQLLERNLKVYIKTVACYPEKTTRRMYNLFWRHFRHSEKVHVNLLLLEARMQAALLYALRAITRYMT
inactive: vemurafenib -0.008 | [1] 0.025 | barasertib 0.049 | [2] -0.103 | volasertib -0.066 | [8] 0.019 | [3] 0.02 | [4] -0.105 | saracatinib -0.043 | sotrastaurin 0.047 | alvocidib 0.028 | Tubastatin A -0.093 | [9] -0.028 | defactinib 0.039 | [5] 0.033 | encorafenib 0.038 | [6] -0.001 | alisertib -0.026 | [7] -0.045 | gefitinib -0.034

RXRB isoform 3 (UniProt P28702)
Sequence of UniProt P28702 (P28702 whole entry, looked up): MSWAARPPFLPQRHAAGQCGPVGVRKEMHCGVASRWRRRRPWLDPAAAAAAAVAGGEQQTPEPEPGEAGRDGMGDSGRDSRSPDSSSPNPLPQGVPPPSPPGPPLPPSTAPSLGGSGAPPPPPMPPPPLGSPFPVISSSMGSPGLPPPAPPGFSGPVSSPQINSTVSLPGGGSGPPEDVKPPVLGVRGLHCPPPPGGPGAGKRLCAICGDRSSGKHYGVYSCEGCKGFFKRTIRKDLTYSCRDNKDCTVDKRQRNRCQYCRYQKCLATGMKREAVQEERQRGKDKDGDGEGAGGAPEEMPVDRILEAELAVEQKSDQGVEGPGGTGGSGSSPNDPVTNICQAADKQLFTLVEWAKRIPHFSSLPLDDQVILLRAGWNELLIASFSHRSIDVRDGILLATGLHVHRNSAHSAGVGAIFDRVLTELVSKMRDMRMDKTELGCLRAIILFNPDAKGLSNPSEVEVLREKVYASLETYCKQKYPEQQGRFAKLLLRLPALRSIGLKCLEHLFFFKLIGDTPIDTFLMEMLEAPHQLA
inactive: vemurafenib 0.028 | [1] 0.136 | barasertib 0.106 | [2] 0.008 | volasertib -0.125 | [3] -0.008 | [4] -0.089 | saracatinib -0.048 | sotrastaurin -0.051 | alvocidib 0.008 | [9] 0.126 | defactinib 0.05 | [5] -0.003 | encorafenib 0.066 | [6] -0.042 | alisertib -0.044 | [7] 0.073 | gefitinib 0.047

RNF181 (UniProt Q9P0P0)
Sequence of UniProt Q9P0P0 (Q9P0P0 whole entry, looked up): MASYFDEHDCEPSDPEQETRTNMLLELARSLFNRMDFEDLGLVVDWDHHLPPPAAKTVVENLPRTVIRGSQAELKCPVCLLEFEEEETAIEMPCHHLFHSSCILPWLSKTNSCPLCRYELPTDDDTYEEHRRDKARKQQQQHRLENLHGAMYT
inactive: vemurafenib -0.06 | [1] 0.025 | barasertib 0.179 | [2] -0.036 | volasertib 0.004 | [8] 0.018 | [3] -0.013 | [4] -0.035 | saracatinib -0.03 | sotrastaurin -0.02 | alvocidib 0 | Tubastatin A 0.021 | [9] 0.037 | defactinib 0.044 | [5] -0.008 | encorafenib 0.029 | [6] -0.201 | alisertib -0.011 | [7] -0.004 | gefitinib -0.083

SCD (UniProt O00767)
Sequence of UniProt O00767 (O00767 whole entry, looked up): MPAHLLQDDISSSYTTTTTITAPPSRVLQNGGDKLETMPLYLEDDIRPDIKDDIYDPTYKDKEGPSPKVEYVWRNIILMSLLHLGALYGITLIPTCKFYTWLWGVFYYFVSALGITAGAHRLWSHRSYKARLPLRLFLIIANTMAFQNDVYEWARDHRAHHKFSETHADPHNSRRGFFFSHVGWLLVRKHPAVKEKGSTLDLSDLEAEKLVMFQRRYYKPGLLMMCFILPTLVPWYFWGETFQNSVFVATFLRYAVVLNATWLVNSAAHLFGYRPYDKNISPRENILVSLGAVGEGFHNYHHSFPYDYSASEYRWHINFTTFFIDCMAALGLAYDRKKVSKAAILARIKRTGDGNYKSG
inactive: vemurafenib -0.03 | [1] 0.111 | barasertib 0.042 | [2] 0.006 | volasertib 0.098 | [8] -0.082 | [4] 0.212 | saracatinib 0.071 | sotrastaurin 0.084 | alvocidib -0.138 | Tubastatin A -0.015 | [9] -0.014 | defactinib -0.02 | [5] -0.091 | encorafenib -0.097 | [6] 0.076 | alisertib 0.006 | [7] 0.004 | gefitinib 0.011
active: [3] -0.504
